Compounds without any hit were thinned out: in the full panel of roughly 83,000, 20% have a hit.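 In brief: 96-well plates, 48 h treatment, single concentration, percent growth endpoint.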 Values without a mark were called inactive. Active and inactive are the calls of the source.

The test system of this test is UO-31 renal. Description: NCI-60 one-dose screen, 48 h (100 = growth as untreated, 0 = no growth, -100 = all killed). The note with it: 10 µM unless noted. Here is the method: Growth inhibition of the UO-31 human tumor cell line is measured as a screen for anti-cancer activity. Cells are grown in 96 well plates and exposed to the test compound for 48 hours. Compounds are tested at a single concentration, which is 10^-5 M for most compounds. The reported endpoint is percent growth (GI% or GIPRCNT), where numbers from 0 - 100% represent growth inhibition, and numbers from -100% - 0 represent cell death. For example, a value of 40 represents 60% growth inhibition. A value of 0 means no net growth occurred over the course of the experiment. A value of -40 indicates 40% of cells at the beginning of the experiment died by the end of the experiment. A value of -100 means all cells are dead at the end of the experiment.
NCI-60 Human Tumor Cell Lines Screen was performed using the standard one-dose NCI protocol, which is described in more detail at https://dtp.cancer.gov/discovery_development/nci-60/default.htm.
Compounds with GIPRCNT values below 10 were considered active. Activity score was based on GIPRCNT using the following formula: […]
Score is 0 for GIPRCNT values of 100 or above, 50 for GIPRCNT values of 0, and 100 for GIPRCNT values of -100.
For `COc1ccc(CCn2cncc2-c2c[nH]c3ccccc23)cc1`, the growth was 50.7%.

`N#C/C(=C\c1ccc([N+](=O)[O-])s1)c1nc2cc(Cl)ccc2s1`: the growth is -15.8% (active).

In the case of `Cc1cc2c(C(=O)NCC#N)cccc2n1-c1nc2c(c(NCc3ccccc3)n1)CCCC2`, the growth is -84.3% (active).

In the case of `COc1cc(/C=C\c2cc(/C=C\c3ccc(O)c(OC)c3)n(C(=O)COc3ccccc3)n2)ccc1O`, the growth was 0.475% (active).

As for `CC(=O)c1cc2c(N)c(C(=O)Nc3cccc4ccncc34)sc2nc1C`, the growth was 88.2%.

Take `O=C1Nc2cc(-c3ccc(NC(=O)C4CC4)cc3)ccc2/C1=C/c1ccc[nH]1`: the growth is 80.2%.

As to `Cc1cc2c(c(C)c1Cl)C(=O)/C(=C/c1ccc(O)c(O)c1)O2`, the growth is 72.2%.

For `O=C1c2ccc3c4c(ccc(c24)C(=O)N1CCCNCc1ccccc1Cl)C(=O)N(CCCNCc1ccccc1Cl)C3=O`, the growth is -35% (active).

Regarding `COc1ccc(/C=C/c2nc(Nc3cccc(NC(C)=O)c3)c3ccccc3n2)cc1`, the growth was 68.3%.

Consider `COc1ccc(C(=O)c2nc3ccccc3n2CC(=O)c2ccc(F)cc2)cc1`, for which the growth was 88.3%.

Take `COc1ccc(NC(=O)c2cc(NCc3cc(O)ccc3O)ccc2O)cc1`: the growth was 65.8%.

Take `CCN1C(=O)/C(=C/C(=O)OC)S/C1=N\NC(=O)c1cc2ccc1/C=C\c1ccc(cc1)/C=C\2`: the growth is 79%.

In the case of `O=C(C[n+]1cccc2ccccc21)c1ccc(O)c(O)c1`, the growth is 50.6%.

Consider `COc1cc2nc(-c3ccc(Cl)cc3)cc(OCCCN3CCCC3)c2cc1OC`, for which the growth is 42.3%.

On to `Brc1ccc(Nc2csc(-c3ccccn3)n2)cc1`, for which the growth was 52.2%.

Consider `COc1cc(NC(=O)CSc2nc3ccc(C)cc3c(=O)n2Cc2ccccc2)cc(OC)c1OC`, for which the growth was 71.4%.

As to `Nc1n[nH]c2cccc(C#Cc3cccc(C(=O)Nc4cc(CN5CCOCC5)cc(C(F)(F)F)c4)c3)c12`, the growth is 17.6%.

Turning to `CC1=C(C(=O)/C=C/c2c[nH]c3ccccc23)C(c2ccccc2)NC(=S)N1` (stereo not given), the growth is 63.9%.

For the compound `CC(=O)OC[C@]12CC[C@@H](C(=O)CBr)[C@@H]1[C@H]1CC[C@@H]3[C@@]4(C)CC[C@H](OC(C)=O)C(C)(C)[C@@H]4CC[C@@]3(C)[C@]1(C)CC2`, the growth was 90.7%.

Turning to `C/C=C(\C)C(=O)NC1=CC[C@@]2(C)C(=CCC3C2CC[C@@]2(C)C3CC[C@@H]2C(C)N(C)C)C1=O` (stereo not given in full), the growth is 1.15% (active).

With `C#Cc1cccc(NC(=O)c2cccc(NC(=O)CCl)c2)c1`, the growth is -98.9% [8.25 µM] (active).

On to `Cc1c2cc[nH]c(=O)c2c(C)c2c1[nH]c1cc(OCCN3CCN(C)CC3)ccc12`, for which the growth was 2.27% (active).

With `Oc1ccc(C(c2ccc(O)cc2)c2ccc(Br)cn2)cc1`, the growth was 53%.

Turning to `Cc1nc2sccn2c1-c1cn2ccsc2n1`, the growth is 89.7%.

`N#C/C(=C\c1ccc(Cl)cc1)n1nnc2cc(F)c(F)cc21`: the growth is -17.5% (active).

For the compound `CC/C(=C\c1ccc(OC)cc1)C(=O)c1ccc(OC)cc1`, the growth was 81.1%.

Take `O=C1c2ccccc2CCC12OC2c1cn(-c2ccccc2)nc1-c1ccc(Cl)cc1` (stereo not given): the growth is 88.6%.

Take `N#CC(C#N)=Cc1cc2ccccc2nc1Oc1ccc(C(F)(F)F)cc1`: the growth was 43.8%.

As for `CN[C@@H](C)C(=O)N[C@H]1CCS[C@H]2CC(C)(C)[C@@H](C(=O)N[C@H]3c4ccccc4C[C@H]3OCC#CC#CCO[C@@H]3Cc4ccccc4[C@@H]3NC(=O)[C@H]3N4C(=O)[C@@H](NC(=O)[C@H](C)NC)CCS[C@H]4CC3(C)C)N2C1=O`, the growth was 97.8%.

For the compound `O=C(N/N=C/c1ccc(Oc2ccccc2)cc1)c1cnn2c1NC(c1ccccc1)C2` (stereo not given), the growth is 60.7%.

`O=C(Nc1ncc(Cc2cc(Cl)ccc2Cl)s1)c1cccs1`: the growth is 62.5%.

As for `COc1ccc(C(=O)/C=C/c2cc3ccccc3n3nnnc23)cc1`, the growth was 90.8%.

With `O=C1c2cccc3c(-c4ccc5c(c4)ncn5C4CCCCC4)ccc(c23)C(=O)N1CCO`, the growth is 62.1%.

Turning to `COc1ccc(C(=O)C2C(C#N)C(C#N)C3c4ccccc4C=CN23)cc1` (stereo not given), the growth is 60.7%.

As to `C=CC(=O)N[C@@H](/C=C/C(=O)OCC)Cc1ccc(-c2cc(Cl)cc(Cl)c2)cc1`, the growth is 14.2%.

As for `COC(=O)c1ccc2c(c1)[n+](=O)c(C(C)=O)c(C(F)(F)F)n2[O-]`, the growth was -82% (active).

On to `Cc1cnc(C(=O)Nc2nc3ccc(S(=O)(=O)Nc4ccc(C5(C(F)(F)F)CC5)cc4)cc3[nH]2)cn1`, for which the growth was 38.7%.

Regarding `O=C(Nc1ccccc1)Nc1ccc2cc3ccc(NC(=O)Nc4ccccc4)cc3nc2c1`, the growth was 89.9%.

On to `C=C(C)[C@@H]1CC[C@]2(CN)CC[C@]3(C)[C@H](CC[C@@H]4[C@@]5(C)CCCNC(C)(C)[C@@H]5CC[C@]43C)[C@@H]12`, for which the growth was 5.31% (active).

As for `COC1=CC(=O)c2ccccc2C1=O`, the growth was 71.9%.

These data come from PubChem BioAssay (NCI).
